Reference: publication PMC5700166

Assays:
[1] = target: T1, GST-Nv-NF-kB (Ser allele) (Nematostella vectensis, UniProt A7UNT2 2-411); assay: protein-binding microarray (PBM); PBM: ~300 nM protein, 6 mM HEPES pH 7.8, 80 mM KCl, 0.5 mM EDTA, 0.5 mM EGTA, 6% glycerol, 35 ng/ul poly-dIdC, 1% milk, 1 h, room temperature; Ap Aiptasia and Nv Nematostella (sea anemones) / Co Capsaspora / Aq Amphimedon (sponge) / Dm Drosophila / Hu human; RHD is the Rel homology domain; high values mean tight binding; details: dsDNA, one strand shown
T1 sequence: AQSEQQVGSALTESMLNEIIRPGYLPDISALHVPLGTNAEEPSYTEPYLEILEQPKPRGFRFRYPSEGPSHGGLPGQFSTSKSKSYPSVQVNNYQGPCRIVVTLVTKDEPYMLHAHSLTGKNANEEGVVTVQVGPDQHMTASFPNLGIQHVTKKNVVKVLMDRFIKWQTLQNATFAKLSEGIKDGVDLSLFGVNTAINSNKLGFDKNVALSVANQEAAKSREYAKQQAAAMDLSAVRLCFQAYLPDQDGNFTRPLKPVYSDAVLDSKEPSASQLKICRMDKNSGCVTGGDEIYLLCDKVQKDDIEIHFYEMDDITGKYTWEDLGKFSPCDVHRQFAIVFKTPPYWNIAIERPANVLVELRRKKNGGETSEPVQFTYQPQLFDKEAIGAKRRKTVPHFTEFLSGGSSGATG

GST-Hu-p50 = GST-Hu-p50 (Homo sapiens, UniProt P19838 7-356); assay: as above; details: dsDNA, one strand shown
Chain of GST-Hu-p50 (P19838 7-356): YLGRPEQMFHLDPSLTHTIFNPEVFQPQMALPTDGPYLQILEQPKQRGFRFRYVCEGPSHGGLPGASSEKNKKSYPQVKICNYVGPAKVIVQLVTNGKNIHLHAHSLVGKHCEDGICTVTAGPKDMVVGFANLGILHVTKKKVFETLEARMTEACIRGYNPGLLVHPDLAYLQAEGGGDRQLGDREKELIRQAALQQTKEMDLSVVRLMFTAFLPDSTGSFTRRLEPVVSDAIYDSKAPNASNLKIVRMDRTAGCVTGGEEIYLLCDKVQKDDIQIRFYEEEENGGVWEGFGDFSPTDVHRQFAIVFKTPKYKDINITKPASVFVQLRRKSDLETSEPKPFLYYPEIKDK

Sequence	binding signal [1]	binding signal (GST-Hu-p50)
CCGATTAACATCACGAGTTTCCCTGATGTTAATCGGGTCTTGATTCGCTTGACGCTGCTG	5.41 z-score	2.39 z-score
CCGATTAACATCAGGGGAAAGCATGATGTTAATCGGGTCTTGATTCGCTTGACGCTGCTG	–	4.81 z-score
CCGATTAACATCAGAATTGCCCCTGATGTTAATCGGGTCTTGATTCGCTTGACGCTGCTG	2.89 z-score	4.35 z-score
CCGATTAACATCAAAATTCCCTCTGATGTTAATCGGGTCTTGATTCGCTTGACGCTGCTG	–	5.19 z-score
CCGATTAACATCAGGAAGTTACCTGATGTTAATCGGGTCTTGATTCGCTTGACGCTGCTG	–	1.42 z-score
CCGATTAACATCACGGGATTTCCTGATGTTAATCGGGTCTTGATTCGCTTGACGCTGCTG	3.47 z-score	3.82 z-score
CCGATTAACATCACCCACCGATTTGATGTTAATCGGGTCTTGATTCGCTTGACGCTGCTG	–	1.08 z-score
CCGATTAACATCAATTTTTCCCATGATGTTAATCGGGTCTTGATTCGCTTGACGCTGCTG	5.77 z-score	3.53 z-score
CCGATTAACATCAACCCCGTTTCTGATGTTAATCGGGTCTTGATTCGCTTGACGCTGCTG	–	1.79 z-score
CCGATTAACATCAATATAGTCCCTGATGTTAATCGGGTCTTGATTCGCTTGACGCTGCTG	4.68 z-score	3.8 z-score
CCGATTAACATCACGGCTTTCCCTGATGTTAATCGGGTCTTGATTCGCTTGACGCTGCTG	3.48 z-score	2.19 z-score
CCGATTAACATCAGAGTTTTCCCTGATGTTAATCGGGTCTTGATTCGCTTGACGCTGCTG	–	3.99 z-score
CCGATTAACATCACCGTTTAAGCTGATGTTAATCGGGTCTTGATTCGCTTGACGCTGCTG	–	1.15 z-score
CCGATTAACATCAATTAGGTGGGTGATGTTAATCGGGTCTTGATTCGCTTGACGCTGCTG	–	1.64 z-score
CCGATTAACATCAAGGAAAGCCCTGATGTTAATCGGGTCTTGATTCGCTTGACGCTGCTG	–	1.13 z-score
CCGATTAACATCAGAAATCCCGCTGATGTTAATCGGGTCTTGATTCGCTTGACGCTGCTG	2.45 z-score	2.45 z-score
CCGATTAACATCAGGAAAGTACCTGATGTTAATCGGGTCTTGATTCGCTTGACGCTGCTG	–	5.16 z-score
CCGATTAACATCAGAAATGGGAATGATGTTAATCGGGTCTTGATTCGCTTGACGCTGCTG	1.7 z-score	1.72 z-score

Sequence	binding signal [1]	binding signal (GST-Hu-p50)
CCGATTAACATCAGTGATTAAGGTGATGTTAATCGGGTCTTGATTCGCTTGACGCTGCTG	–	1.25 z-score
CCGATTAACATCAGGGGCGGGAATGATGTTAATCGGGTCTTGATTCGCTTGACGCTGCTG	3.18 z-score	2.9 z-score
CCGATTAACATCAGGGGATGACCTGATGTTAATCGGGTCTTGATTCGCTTGACGCTGCTG	3.75 z-score	3.42 z-score
CCGATTAACATCAGGGGTATACCTGATGTTAATCGGGTCTTGATTCGCTTGACGCTGCTG	–	1.99 z-score
CCGATTAACATCAAGGGATTTCCTGATGTTAATCGGGTCTTGATTCGCTTGACGCTGCTG	3.4 z-score	3.68 z-score
CCGATTAACATCATGCGGGAAAATGATGTTAATCGGGTCTTGATTCGCTTGACGCTGCTG	4.76 z-score	2.69 z-score
CCGATTAACATCACTGTTTTCCCTGATGTTAATCGGGTCTTGATTCGCTTGACGCTGCTG	6.12 z-score	3.14 z-score
CCGATTAACATCAAGGAAATTCCTGATGTTAATCGGGTCTTGATTCGCTTGACGCTGCTG	–	1.33 z-score
CCGATTAACATCAGCGAATTCCCTGATGTTAATCGGGTCTTGATTCGCTTGACGCTGCTG	4.46 z-score	3.28 z-score
CCGATTAACATCAAAACTTCCCATGATGTTAATCGGGTCTTGATTCGCTTGACGCTGCTG	3.45 z-score	2.96 z-score
CCGATTAACATCAGGGAATTATATGATGTTAATCGGGTCTTGATTCGCTTGACGCTGCTG	5.77 z-score	4.39 z-score
CCGATTAACATCAGGGGGTCACCTGATGTTAATCGGGTCTTGATTCGCTTGACGCTGCTG	2.36 z-score	2.9 z-score
CCGATTAACATCAGGGGAGCCCCTGATGTTAATCGGGTCTTGATTCGCTTGACGCTGCTG	5.34 z-score	5.03 z-score
CCGATTAACATCACCCAAAGTTTTGATGTTAATCGGGTCTTGATTCGCTTGACGCTGCTG	–	1.11 z-score
CCGATTAACATCAGGGGAGTTAATGATGTTAATCGGGTCTTGATTCGCTTGACGCTGCTG	4.74 z-score	3.74 z-score
CCGATTAACATCACAGATTTCCCTGATGTTAATCGGGTCTTGATTCGCTTGACGCTGCTG	–	4.4 z-score
CCGATTAACATCAGGGGAAGGACTGATGTTAATCGGGTCTTGATTCGCTTGACGCTGCTG	5.04 z-score	3.89 z-score
